A number with no mark means an inactive call. For some assays here: Entries with a potency or affinity are not part of this list. The source made the active and inactive calls. Unless noted, how the calls were made is not given here.
Tests used:
[1] = antimalarial activity against Dd2 strain (AID 2302;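 active means growth inhibition above 50% at the single 2 µM test dose, taken to imply half-maximal potency below 2 µM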;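 further: 0% = DMSO untreated growth and 100% = chloroquine plus artemisinin killed control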); conditions: P. falciparum Dd2 in RBCs, LDH growth readout, 72 h; at 2 µM; hits give high values
[2] = human hepatoma cell viability loss – ATP luminescence, cytotoxicity control for P. falciparum antimalarial project, primary screen (AID 2303;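 active means inhibition above 50%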;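 further: 0% = DMSO wells and 100% = digitonin-killed cells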); conditions: HepG2 viability, 24-48 h, at 10 µM, hits give high values
[3] = target: L-lactate dehydrogenase (Plasmodium falciparum (isolate CDC / Honduras)) (UniProt Q27743); test: PfLDH activity inhibition – cell lysate, 3D7 strain, counter-screen for P. falciparum growth inhibition project (AID 2304);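 further: 0% = vehicle and 100% = reference inhibitor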; conditions: P. falciparum 3D7 crude extract, LDH APAD/NBT absorbance; at 2 µM; hits give high values
Chain of L-lactate dehydrogenase (Plasmodium falciparum (isolate CDC / Honduras)) (Q27743 whole entry, looked up): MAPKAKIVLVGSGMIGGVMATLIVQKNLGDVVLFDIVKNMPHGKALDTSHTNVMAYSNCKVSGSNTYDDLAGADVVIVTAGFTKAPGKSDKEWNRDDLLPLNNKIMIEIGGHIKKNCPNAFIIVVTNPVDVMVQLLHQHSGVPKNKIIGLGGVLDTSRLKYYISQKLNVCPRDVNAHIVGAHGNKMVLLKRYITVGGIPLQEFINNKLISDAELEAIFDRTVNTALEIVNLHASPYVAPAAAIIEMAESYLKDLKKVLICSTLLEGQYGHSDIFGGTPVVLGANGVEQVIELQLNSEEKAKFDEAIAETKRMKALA

[4] = inhibition of 3D7 malaria parasite growth – strain 3D7 (AID 2306);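 further: 0% = DMSO wells and 100% = chloroquine plus artemisinin control wells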; conditions: P. falciparum 3D7 erythrocytic growth, LDH absorbance, 72 h; at 2 µM; hits give high values
[5] = target: Calcium-dependent protein kinase 1 (Plasmodium falciparum (isolate 3D7)) (UniProt P62344); test: PfCDPK1 kinase inhibitors, biochemical, TCAMS library (AID 1159585; cut-off not given, nearly all actives have IC50 up to about 0.98 µM;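 further: inhibitors leave more ATP so luminescence rises with inhibition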); conditions: recombinant PfCDPK1, Kinase-Glo ATP depletion luminescence
Chain of Calcium-dependent protein kinase 1 (Plasmodium falciparum (isolate 3D7)) (P62344 whole entry, looked up): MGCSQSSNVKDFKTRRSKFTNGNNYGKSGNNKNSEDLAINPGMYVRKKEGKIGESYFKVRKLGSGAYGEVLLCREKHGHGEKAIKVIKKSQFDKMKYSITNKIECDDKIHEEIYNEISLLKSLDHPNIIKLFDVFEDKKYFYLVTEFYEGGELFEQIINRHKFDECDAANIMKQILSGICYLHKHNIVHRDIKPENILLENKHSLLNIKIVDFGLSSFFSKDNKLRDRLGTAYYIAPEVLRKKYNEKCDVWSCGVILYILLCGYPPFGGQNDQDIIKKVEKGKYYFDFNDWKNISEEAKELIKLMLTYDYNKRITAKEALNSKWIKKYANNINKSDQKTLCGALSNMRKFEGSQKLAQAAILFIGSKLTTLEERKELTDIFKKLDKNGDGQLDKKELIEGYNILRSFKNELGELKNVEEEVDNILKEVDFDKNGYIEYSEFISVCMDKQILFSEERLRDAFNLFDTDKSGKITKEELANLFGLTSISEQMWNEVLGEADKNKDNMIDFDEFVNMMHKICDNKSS

[6] = target: Plasmodium falciparum protein kinase 6 (PK6, PF3D7_1337100) (UniProt Q8IDW1); test: PfPK6 kinase inhibitors, biochemical, TCAMS library (AID 1159586); conditions: recombinant PfPK6, Kinase-Glo ATP depletion luminescence
Chain of Plasmodium falciparum protein kinase 6 (PK6, PF3D7_1337100) (Q8IDW1 1-305): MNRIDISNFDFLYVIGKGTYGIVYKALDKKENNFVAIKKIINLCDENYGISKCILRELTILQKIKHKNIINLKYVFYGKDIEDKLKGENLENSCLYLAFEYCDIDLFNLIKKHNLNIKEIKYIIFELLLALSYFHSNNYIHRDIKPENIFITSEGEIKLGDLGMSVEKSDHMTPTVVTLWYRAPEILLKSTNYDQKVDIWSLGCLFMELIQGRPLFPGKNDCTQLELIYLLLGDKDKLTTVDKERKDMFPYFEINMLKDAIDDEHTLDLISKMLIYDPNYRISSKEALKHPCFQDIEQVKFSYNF

[7] = target: Protein kinase 7 (PK7), Plasmodium falciparum 3D7 (PF3D7_0213400) (UniProt Q7YTF7); test: inhibition of Plasmodium PK7 catalytic activity – biochemical, TCAMS antimalarial set, Kinase-Glo luminescence (AID 1159587); conditions: recombinant PfPK7, Kinase-Glo ATP depletion luminescence
Chain of Protein kinase 7 (PK7), Plasmodium falciparum 3D7 (PF3D7_0213400) (Q7YTF7 1-343): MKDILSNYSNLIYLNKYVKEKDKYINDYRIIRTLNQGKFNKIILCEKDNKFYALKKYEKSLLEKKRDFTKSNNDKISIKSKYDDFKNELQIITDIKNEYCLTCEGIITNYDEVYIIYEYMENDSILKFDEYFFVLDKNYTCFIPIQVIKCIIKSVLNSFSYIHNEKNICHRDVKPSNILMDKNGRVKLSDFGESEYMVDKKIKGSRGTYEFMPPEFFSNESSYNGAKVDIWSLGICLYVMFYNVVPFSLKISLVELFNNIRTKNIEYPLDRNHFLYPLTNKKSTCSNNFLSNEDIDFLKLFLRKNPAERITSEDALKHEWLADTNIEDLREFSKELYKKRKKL

[8] = target: Calcium-dependent protein kinase 4 (Plasmodium falciparum (isolate 3D7)) (UniProt Q8IBS5); test: PfCDPK4 kinase inhibitors, biochemical, TCAMS library (AID 1159588; cut-off not given, nearly all actives have IC50 up to about 0.91 µM); conditions: recombinant PfCDPK4, Kinase-Glo ATP depletion luminescence
Chain of Calcium-dependent protein kinase 4 (Plasmodium falciparum (isolate 3D7)) (Q8IBS5 whole entry, looked up): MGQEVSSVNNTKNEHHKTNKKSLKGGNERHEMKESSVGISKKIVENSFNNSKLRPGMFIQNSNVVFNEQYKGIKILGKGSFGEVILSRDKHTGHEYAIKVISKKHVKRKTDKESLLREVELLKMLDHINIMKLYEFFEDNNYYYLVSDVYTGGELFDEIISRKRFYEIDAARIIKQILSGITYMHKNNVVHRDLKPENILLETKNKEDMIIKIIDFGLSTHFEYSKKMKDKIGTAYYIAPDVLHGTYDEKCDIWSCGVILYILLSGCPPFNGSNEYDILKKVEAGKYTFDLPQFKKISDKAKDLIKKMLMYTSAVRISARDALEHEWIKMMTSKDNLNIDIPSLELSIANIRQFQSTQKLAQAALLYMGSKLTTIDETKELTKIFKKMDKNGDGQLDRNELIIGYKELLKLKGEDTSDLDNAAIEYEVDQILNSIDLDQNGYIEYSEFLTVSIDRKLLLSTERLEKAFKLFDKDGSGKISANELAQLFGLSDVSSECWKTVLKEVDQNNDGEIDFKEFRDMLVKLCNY

SMILES | growth inhibition [1] | inhibition [2] | inhibition [3] | growth inhibition [4] | outcome [5] | outcome [6] | outcome [7] | outcome [8]
CC(C)CC(C)NC(=O)C1Cc2c([nH]c3cc(Cl)ccc23)C2(CCN(CCc3ccccc3)CC2)N1 (stereo not given) | 65% (active) | 15% | -1% | 95% (active) | inactive | inactive | inactive | inactive
O=C(c1ccccc1[N+](=O)[O-])N(Cc1ccccc1)c1ccccn1 | -2% | 0% | -1% | 91% (active) | inactive | inactive | inactive | inactive
COc1ccc2ncc(F)c(NC(=O)C3CCC(NCc4cc5c(F)cccc5[nH]4)CC3)c2n1 (stereo not given) | 29% | 39% | -1% | 91% (active) | inactive | inactive | inactive | inactive
Nc1ncc(-c2ccc3nccc(-c4ccncc4)c3c2)cc1S(=O)(=O)N1CCCCC1 | 100% (active) | 25% | 3% | 100% (active) | inactive | inactive | inactive | inactive
NC(=O)c1ccsc1NC(=O)CNC(c1ccccc1)c1ccc(Cl)cc1 (stereo not given) | 89% (active) | 25% | -3% | 83% (active) | inactive | inactive | inactive | inactive
N#Cc1cccc(C(=O)Nc2ccc(-c3cccc(CN4CCC(O)CC4)c3)cc2)c1 | 68% (active) | 33% | 7% | 100% (active) | inactive | inactive | inactive | inactive
CC(C)Nc1cc(C(=O)N[C@@H](Cc2ccccc2)[C@H](O)CNC2CCOCC2)c(F)c(N2CCCCS2(=O)=O)c1 | 98% (active) | 2% | -2% | 98% (active) | inactive | inactive | inactive | inactive
N#Cc1ccc(N(CCOc2ccc(Cl)cc2)Cc2ccccc2C(F)(F)F)cc1C(F)(F)F | 64% (active) | 3% | 2% | 91% (active) | inactive | inactive | inactive | inactive
Cc1nnsc1C(=O)Nc1cccc(-c2cccc(-c3nc4ccc(C(F)(F)F)cc4[nH]3)c2)c1 | 100% (active) | 70% (active) | 1% | 101% (active) | inactive | inactive | inactive | inactive
O=C(Nc1ccc(-c2nc3ccccc3[nH]2)cc1)c1cccc(S(=O)(=O)N2CCCC2)c1 | 64% (active) | 0% | -5% | 100% (active) | inactive | inactive | inactive | inactive
c1ccc(COc2ccc(Nc3ncnc4cnc(-c5ccc(CN6CCCCC6)o5)cc34)cc2)cc1 | 13% | -14% | -5% | 90% (active) | inactive | inactive | inactive | inactive
Cc1nn(C)cc1C(C)Nc1nncc(-c2ccc(C(F)(F)F)cc2)n1 (stereo not given) | 99% (active) | -3% | -5% | 100% (active) | inactive | inactive | inactive | inactive
CS(=O)(=O)c1ccc2c(c1)CCN(CCC1CCC(NC(=O)C(=Cc3cccc(C#N)c3)c3ccc(-c4ccccc4)cc3)CC1)CC2 (stereo not given) | 13% | 24% | -6% | 99% (active) | inactive | inactive | inactive | inactive
CCc1c(C(=O)NC2CCC(N3CCC(c4ccccc4C)CC3)CC2)[nH]c2ccc(Br)cc12 (stereo not given) | 99% (active) | 81% (active) | -5% | 101% (active) | inactive | inactive | inactive | inactive
COC(=O)Cn1c(C2CCN(CC3CCC(NC(=O)/C=C/c4ccc(Cl)c(Cl)c4)CC3)CC2)nc2ccccc21 (stereo not given) | 17% | 12% | 4% | 95% (active) | inactive | inactive | inactive | inactive
COc1ccc(C(=O)Nc2ccc(Cl)cc2C(=O)Nc2ccncc2)cc1 | 29% | 7% | 1% | 91% (active) | inactive | inactive | inactive | inactive
CCOC(=O)NCC(=O)Nc1cccc(-c2cccc(-c3nc4ccc(C(F)(F)F)cc4[nH]3)c2)c1 | 34% | 59% (active) | -2% | 91% (active) | inactive | inactive | inactive | inactive
Cc1cc(-c2cccc(CNC3CCN(C)CC3)c2)ccc1S(=O)(=O)NCCc1ccccn1 | 72% (active) | 22% | 2% | 97% (active) | inactive | inactive | inactive | inactive
CCOc1ccc2nc(C)cc(NN=Cc3cccc(C)n3)c2c1 | 73% (active) | 6% | 0% | 99% (active) | inactive | inactive | inactive | inactive
Cc1cccc2[nH]c(-c3ccc(-c4cccc(NC(=O)c5cncn5C)c4)cc3)nc12 | 1% | 2% | 2% | 100% (active) | inactive | inactive | inactive | inactive

SMILES | growth inhibition [1] | inhibition [2] | inhibition [3] | growth inhibition [4] | outcome [5] | outcome [6] | outcome [7] | outcome [8]
CC(C)c1cc2c(cc1O)C(Cc1ccccc1Cl)N(C)CC2 (stereo not given) | 33% | -7% | -4% | 97% (active) | inactive | inactive | inactive | inactive
Cc1ccc(NC(=O)Nc2ccccc2F)cc1-c1ccc(C(=O)Nc2ccncc2)cc1 | 54% (active) | 36% | 3% | 99% (active) | inactive | inactive | inactive | inactive
FC(F)(F)c1ccc2nc(-c3ccc(-c4cccc(CNCc5ccccc5)c4)s3)[nH]c2c1 | 83% (active) | 15% | -5% | 102% (active) | inactive | inactive | inactive | inactive
COc1cc2nc(NCC3CCN(c4nc(N)c5cc(OC)c(OC)cc5n4)CC3)nc(N)c2cc1OC | 73% (active) | 12% | -2% | 92% (active) | inactive | inactive | inactive | inactive
CCCCOC(=O)[C@H](CCC)NC(=O)c1ccc(NS(=O)(=O)c2ccc3nc(N)[nH]c(=O)c3c2)cc1 | 3% | 66% (active) | -1% | 99% (active) | inactive | inactive | inactive | inactive
CC(=O)Nc1ccc(COc2ccc(Nc3ccnc4cc(-c5ccccn5)ccc34)cc2)cc1 | 94% (active) | 99% (active) | 3% | 99% (active) | inactive | inactive | inactive | inactive
COc1ccc(CN2CCCN(Cc3cccc(NC(=O)c4ccc5ccccc5c4)c3)CC2)cc1 | 11% | 27% | -5% | 93% (active) | inactive | inactive | inactive | inactive
CC(C)CC(=O)N1CCNC[C@@H]1C(=O)NCCSCc1c(F)cccc1Cl | 3% | 1% | 0% | 86% (active) | inactive | inactive | inactive | inactive
CCOc1cc(C)ccc1C1CCN(CCCCNC(=O)c2cnc(-c3ccc(C(F)(F)F)cc3)[nH]2)CC1 | 97% (active) | 16% | 2% | 95% (active) | inactive | inactive | inactive | inactive
CC(CNC(=O)[C@H]1CNCCN1C(=O)CCCc1ccccc1)c1ccccc1 (stereo not given in full) | 1% | 12% | 3% | 94% (active) | inactive | inactive | inactive | inactive
COc1cccc(Nc2nc(C)cc(Nc3cccc(C#N)c3)n2)c1 | 92% (active) | -2% | -3% | 101% (active) | inactive | inactive | inactive | inactive
Fc1ccc(Nc2n[nH]c(CNC3CCN(Cc4ccc(Cl)c(Cl)c4)CC3)n2)cc1 | 36% | 18% | 5% | 101% (active) | inactive | inactive | inactive | inactive
Cc1cc(C(=O)OCC(=O)Nc2c(C)n(C)n(-c3ccccc3)c2=O)c(C)n1-c1ccc(F)cc1 | 99% (active) | -4% | -1% | 100% (active) | inactive | inactive | inactive | inactive
CCN(CC)CCON=Cc1cc(C)c2[nH]c3ccc(OCc4ccccc4)cc3c2c1C | 29% | 29% | 1% | 98% (active) | inactive | inactive | inactive | inactive
CC(=O)Nc1ccc2[nH]cc(C3CCN(CC4CCC(NC(=O)/C=C/c5ccc(Cl)c(Cl)c5)CC4)CC3)c2n1 (stereo not given) | 79% (active) | 17% | -1% | 101% (active) | inactive | inactive | inactive | inactive
CC(C)(C)c1ccc(CN2CCCCC(NC(=O)c3cc(-c4cccc(F)c4)cs3)C2)cc1 (stereo not given) | 84% (active) | 8% | -3% | 98% (active) | inactive | inactive | inactive | inactive
COc1ccc(NC(=O)[C@H](Cc2ccccc2)Nc2cc(C)nc(NCCc3cccs3)n2)cc1 | 83% (active) | 12% | -2% | 100% (active) | inactive | inactive | inactive | inactive
COc1cccc(C(=O)Nc2ccc(Nc3nc(C)cc(N(C)C)n3)cc2)c1OC | 9% | -10% | -3% | 90% (active) | inactive | inactive | inactive | inactive
O=C(C=Cc1cccc(F)c1)NC1CCC(CCN2CCc3ccc(-c4cnccn4)cc3CC2)CC1 (stereo not given) | 67% (active) | 51% (active) | -1% | 100% (active) | inactive | inactive | inactive | inactive
c1cc(-c2ccc(CN3CCCC3)cc2)cc(-c2nc3ccccc3[nH]2)c1 | 52% (active) | 25% | 0% | 100% (active) | inactive | inactive | inactive | inactive

Source: PubChem BioAssay
